Drawing on PubChem BioAssay (NCI), this text covers growth inhibition for ten compounds.

Compounds without any hit were thinned out: in the full panel of roughly 79,000, 15% have a hit. Unmarked numbers belong to inactive results. Activity calls are given as the source filed them. Rule as the data show it: active = growth inhibition above about 70%; inactive = the rest.

Experiment [1] is described as follows: NCI Yeast Anticancer Drug Screen. Data for the rad50 strain (AID 155).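 Also: 0% = growth of vehicle-only cultures of the same strain.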 The following applies: S. cerevisiae rad50 strain growth inhibition, stronger effect = higher value. The method in brief:
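Yeast carrying a defined DNA repair defect were exposed to test compounds, and growth was compared with vehicle-treated controls to give percent inhibition.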

The nature of experiment [2]: NCI Yeast Anticancer Drug Screen. Data for the mec2-1 strain (AID 157). Conditions: S. cerevisiae mec2-1 strain, stronger effect = higher value. The gist of the method:
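Using mec2-1 yeast: add compound, measure growth, express inhibition versus vehicle-treated cultures.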

Experiment [3] in a line: NCI Yeast Anticancer Drug Screen. Data for the sgs1 mgt1 strain (AID 161).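 Also: 0% = growth of cultures given vehicle only.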 The following applies: S. cerevisiae sgs1 mgt1 strain, stronger effect = higher value. The gist of the method:
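Yeast cells carrying a defined DNA-repair defect were exposed to test compounds. Growth inhibition was measured relative to vehicle-treated controls.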

A short description of experiment [4]: NCI Yeast Anticancer Drug Screen. Data for the cln2 rad14 strain (AID 165).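 Also: 0% = growth equal to vehicle treated cultures.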 The following applies: S. cerevisiae cln2 rad14 strain, stronger effect = higher value. The method in brief:
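Yeast strain cln2 rad14, bearing defects in cell cycle control and DNA repair, serves as the test system; values reflect growth inhibition compared with vehicle.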

The nature of experiment [5]: NCI Yeast Anticancer Drug Screen. Data for the bub3 strain (AID 167). The following applies: S. cerevisiae bub3 mutant strain, stronger effect = higher value. The method in brief:
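Compounds were applied to a genetically altered yeast strain carrying a cell-cycle control defect. Growth inhibition was scored against vehicle-treated controls.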

A short description of experiment [6]: NCI Yeast Anticancer Drug Screen. Data for the mlh1 rad18 strain (AID 175). Conditions: S. cerevisiae mlh1 rad18 strain growth inhibition, stronger effect = higher value. The gist of the method: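 Steps: expose repair-defective yeast to compound; measure growth; express inhibition against vehicle-treated controls.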
The mark [7] stands for this setting: at 5.0 µM (retest, dose inferred, filed as 0.5).
[8] abbreviates: at 50.0 µM (retest, dose inferred, filed as 5.0).

With `CN(C)N=Nc1c(-c2ccccc2)n[nH]c1-c1ccccc1`, the growth inhibition was 95% (active) in experiment [1] (setting [7]); 99% (active) in experiment [1] (setting [8]); 99.6% (active) in experiment [1] (at 50.0 µM); 99% (active) in experiment [2] (setting [7]); 100% (active) in experiment [2] (setting [8]); 99.5% (active) in experiment [2] (at 50.0 µM). In addition, the growth inhibition in experiment [3] (setting [7]) was 99% (active); in experiment [3] (setting [8]), 100% (active); in experiment [3] (at 50.0 µM), 99.3% (active); in experiment [4] (setting [7]), 99% (active); in experiment [4] (setting [8]) it was 99% (active); in experiment [4] (at 50.0 µM), 99.5% (active). The growth inhibition in experiment [5] (setting [7]) was 99% (active); in experiment [5] (setting [8]) it was 99% (active); in experiment [5] (at 50.0 µM), 99.5% (active); in experiment [6] (setting [7]) it was 99% (active); in experiment [6] (setting [8]) it was 100% (active); in experiment [6] (at 50.0 µM) it was 99.5% (active).
Consider `Oc1c(Br)cc(Br)cc1-c1ccccc1`, for which the growth inhibition in experiment [1] (setting [7]) is 0%; in experiment [1] (setting [8]), 99% (active); in experiment [1] (at 50.0 µM), 98.1% (active); in experiment [2] (setting [7]), 9%; in experiment [2] (setting [8]), 100% (active); in experiment [2] (at 50.0 µM) it was 99.5% (active). In addition, the growth inhibition in experiment [3] (setting [7]) was 2%; in experiment [3] (setting [8]) it was 99% (active); in experiment [3] (at 50.0 µM), 99.5% (active); in experiment [4] (setting [7]) it was -5%; in experiment [4] (setting [8]), 100% (active); in experiment [4] (at 50.0 µM), 99.2% (active). Moreover, the growth inhibition in experiment [5] (setting [7]) was -5%; in experiment [5] (setting [8]), 100% (active); in experiment [5] (at 50.0 µM) it was 99.3% (active); in experiment [6] (setting [7]) it was -8%; in experiment [6] (setting [8]), 99% (active); in experiment [6] (at 50.0 µM), 99.3% (active).
For `CC(CC(=O)c1ccc2sc3ccccc3c2c1)C(=O)O` (stereo not given), the growth inhibition in experiment [1] (setting [7]) is 6%; in experiment [1] (setting [8]), 35%; in experiment [1] (at 50.0 µM), 58.4%; in experiment [2] (setting [7]), -4%; in experiment [2] (setting [8]), 47%; in experiment [2] (at 50.0 µM), 33.6%. Also, the growth inhibition is 14% in experiment [3] (setting [7]); 62% in experiment [3] (setting [8]); 49.2% in experiment [3] (at 50.0 µM); -2% in experiment [4] (setting [7]); 24% in experiment [4] (setting [8]); 60.4% in experiment [4] (at 50.0 µM). The growth inhibition in experiment [5] (setting [7]) was -2%; in experiment [5] (setting [8]) it was 21%; in experiment [5] (at 50.0 µM), 27.3%; in experiment [6] (setting [7]) it was 15%; in experiment [6] (setting [8]), 59%; in experiment [6] (at 50.0 µM), 56.8%.
For `CCCCCCCCN(CCCCCCCC)CC(O)c1cc2c(c3ccccc13)CCCC2` (stereo not given), the growth inhibition is 10% in experiment [1] (setting [7]); 95% (active) in experiment [1] (setting [8]); 99.2% (active) in experiment [1] (at 50.0 µM); 8% in experiment [2] (setting [7]); 96% (active) in experiment [2] (setting [8]); 99.4% (active) in experiment [2] (at 50.0 µM). Further, the growth inhibition was 25% in experiment [3] (setting [7]); 96% (active) in experiment [3] (setting [8]); 99.3% (active) in experiment [3] (at 50.0 µM); 13% in experiment [4] (setting [7]); 94% (active) in experiment [4] (setting [8]); 99.2% (active) in experiment [4] (at 50.0 µM). The growth inhibition in experiment [5] (setting [7]) was 28%; in experiment [5] (setting [8]) it was 95% (active); in experiment [5] (at 50.0 µM), 98.8% (active); in experiment [6] (setting [7]), 11%; in experiment [6] (setting [8]), 96% (active); in experiment [6] (at 50.0 µM), 98.8% (active).
Turning to `CCCCC(C)(C)OC(=O)Nc1ccc(Br)cc1`, the growth inhibition in experiment [1] (setting [7]) was 0%; in experiment [1] (setting [8]), 95% (active); in experiment [1] (at 50.0 µM), 96.3% (active); in experiment [2] (setting [7]), -14%; in experiment [2] (setting [8]), 94% (active); in experiment [2] (at 50.0 µM), 86.2% (active). The growth inhibition in experiment [3] (setting [7]) is -8%; in experiment [3] (setting [8]) it was 95% (active); in experiment [3] (at 50.0 µM), 97.8% (active); in experiment [4] (setting [7]) it was 43%; in experiment [4] (setting [8]) it was 96% (active); in experiment [4] (at 50.0 µM), 84.2% (active). Also, the growth inhibition was -8% in experiment [5] (setting [7]); 93% (active) in experiment [5] (setting [8]); 35.5% in experiment [5] (at 50.0 µM); -2% in experiment [6] (setting [7]); 96% (active) in experiment [6] (setting [8]); 97.4% (active) in experiment [6] (at 50.0 µM).
`CC1(C)OC2C(COC(c3ccccc3)(c3ccccc3)c3ccccc3)OC(n3ccc(=O)[nH]c3=O)C2O1` (stereo not given): the growth inhibition in experiment [1] (setting [7]) is 57%; in experiment [1] (setting [8]), 92% (active); in experiment [1] (at 50.0 µM) it was 75.9% (active); in experiment [2] (setting [7]), 35%; in experiment [2] (setting [8]) it was 96% (active); in experiment [2] (at 50.0 µM), 53.6%. Besides, the growth inhibition was 43% in experiment [3] (setting [7]); 56% in experiment [3] (setting [8]); 75.3% (active) in experiment [3] (at 50.0 µM); 28% in experiment [4] (setting [7]); 75% (active) in experiment [4] (setting [8]); 52.1% in experiment [4] (at 50.0 µM). The growth inhibition in experiment [5] (setting [7]) is 42%; in experiment [5] (setting [8]), 94% (active); in experiment [5] (at 50.0 µM), 72.6% (active); in experiment [6] (setting [7]) it was 52%; in experiment [6] (setting [8]), 95% (active); in experiment [6] (at 50.0 µM), 70.5% (active).
Take `[Cl][Pt+2][Cl].[NH-]CC1(C[NH-])CCCC1`: the growth inhibition is 28% in experiment [1] (setting [7]); 40% in experiment [1] (setting [8]); 0.2% in experiment [1] (at 50.0 µM); 14% in experiment [2] (setting [7]); 19% in experiment [2] (setting [8]); 0.9% in experiment [2] (at 50.0 µM). The growth inhibition was 26% in experiment [3] (setting [7]); 39% in experiment [3] (setting [8]); -26.1% in experiment [3] (at 50.0 µM); 7% in experiment [4] (setting [7]); 30% in experiment [4] (setting [8]); -3.1% in experiment [4] (at 50.0 µM). For the same compound, the growth inhibition is 19% in experiment [5] (setting [7]); 34% in experiment [5] (setting [8]); -19.2% in experiment [5] (at 50.0 µM); 26% in experiment [6] (setting [7]); 72% (active) in experiment [6] (setting [8]); -30% in experiment [6] (at 50.0 µM).
Regarding `NSc1ccc(N)s1`, the growth inhibition in experiment [1] (setting [7]) is -1%; in experiment [1] (setting [8]), 11%; in experiment [1] (at 50.0 µM), 37%; in experiment [2] (setting [7]) it was 6%; in experiment [2] (setting [8]), 12%; in experiment [2] (at 50.0 µM), 28.9%. Further, the growth inhibition is 1% in experiment [3] (setting [7]); 13% in experiment [3] (setting [8]); 50.6% in experiment [3] (at 50.0 µM); -7% in experiment [4] (setting [7]); 6% in experiment [4] (setting [8]); 36.9% in experiment [4] (at 50.0 µM). Further, the growth inhibition is -3% in experiment [5] (setting [7]); 14% in experiment [5] (setting [8]); 87.7% (active) in experiment [5] (at 50.0 µM); -1% in experiment [6] (setting [7]); 12% in experiment [6] (setting [8]); 58.6% in experiment [6] (at 50.0 µM).
In the case of `O=c1c2c3ccccc3[nH]c2c2cccc3c2n1CCC3`, the growth inhibition in experiment [1] (setting [7]) was 4%; in experiment [1] (setting [8]) it was 92% (active); in experiment [1] (at 50.0 µM) it was 88.7% (active); in experiment [2] (setting [7]), 5%; in experiment [2] (setting [8]), 88% (active); in experiment [2] (at 50.0 µM), 90% (active). The growth inhibition was 13% in experiment [3] (setting [7]); 89% (active) in experiment [3] (setting [8]); 88.2% (active) in experiment [3] (at 50.0 µM); -1% in experiment [4] (setting [7]); 69% in experiment [4] (setting [8]); 83.5% (active) in experiment [4] (at 50.0 µM). Moreover, the growth inhibition in experiment [5] (setting [7]) is 11%; in experiment [5] (setting [8]), 96% (active); in experiment [5] (at 50.0 µM), 89.3% (active); in experiment [6] (setting [7]), 13%; in experiment [6] (setting [8]) it was 94% (active); in experiment [6] (at 50.0 µM) it was 88.8% (active).
With `CC(N1CCOCC1)C(O)(c1ccccc1)c1ccccn1` (stereo not given), the growth inhibition was 3% in experiment [1] (setting [7]); 10% in experiment [1] (setting [8]); -19.4% in experiment [1] (at 50.0 µM); -1% in experiment [2] (setting [7]); -15% in experiment [2] (setting [8]); -35.9% in experiment [2] (at 50.0 µM). The growth inhibition in experiment [3] (setting [7]) was -4%; in experiment [3] (setting [8]) it was -15%; in experiment [3] (at 50.0 µM) it was -32.6%; in experiment [4] (setting [7]) it was 24%; in experiment [4] (setting [8]), -1%; in experiment [4] (at 50.0 µM), 60.2%. Moreover, the growth inhibition in experiment [5] (setting [7]) was -2%; in experiment [5] (setting [8]), -15%; in experiment [5] (at 50.0 µM) it was -42.4%; in experiment [6] (setting [7]) it was 4%; in experiment [6] (setting [8]) it was 19%; in experiment [6] (at 50.0 µM), 2.75%.
